This is an account of results in PubChem BioAssay (NCATS).

In experiment [1] the target is Cytochrome P450 1A2 (Homo sapiens) (UniProt P05177). Description: p450-cyp1a2 (AID 410; calls by dose curve; note: potency is the fitted concentration of half-maximal effect;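 for activity change, negative = inhibition: -100% = full effect of reference inhibitor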). Summed up: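 Read-out is luminescence from luciferin produced by CYP1A2 demethylation of Luciferin-ME (100uM, at Km). Detection reagent stopped the 60 min NADPH-dependent reaction; signals were normalized to 57 uM furafylline.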
Experiment [2] has as its target Mitogen-activated protein kinase 10 (Mus musculus) (UniProt Q61831). Description: JNK3 AlphaScreen Assay (AID 530; active = well fitted curve in either direction with a large enough effect, not every such curve was filed as active;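 note: kinase came from lysate of stimulated human HepG2 cells; signal reports phosphorylation of biotinylated GST-cJun 1-79 at Ser73 with 10 µM ATP; % is set by controls: 0 for no effect and ±100 for the full control effect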). Summed up:
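HepG2 lysate (IL-1b/TNFa pre-activated) + biotin-GST-cJun 1-79 + anti-pSer73 cJun; cpd titration, 15 min RT; ATP 10 uM start; Tris pH 7.6, MgCl2, DTT, vanadate; beads in EDTA buffer; AlphaScreen.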
(In Alpha technology, singlet oxygen from a donor bead excites a nearby acceptor bead.)

The target of experiment [3] is Cytochrome P450 3A4 (Homo sapiens) (UniProt P08684). Nature of the experiment: qHTS Assay for Activators of Cytochrome P450 3A4 (AID 885). Note: nearly all actives have a fitted effect of over 65% in size. In outline:
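Activators are scored by enhanced luminescence from CYP3A4 conversion of luciferin-PPXE (25uM, equal to KM) to luciferin, after 60 min at RT with an NADPH-regenerating system.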
A general note: Quantitative high-throughput screening tests each substance at several concentrations.

The target in experiment [4] is Cytochrome P450 2C19 (Homo sapiens) (UniProt P33261). Description: qHTS Assay for Inhibitors and Substrates of Cytochrome P450 2C19 (AID 899). For activity, negative = inhibition: % is set by controls: 0 for no effect and ±100 for the full control effect. Note: nearly all actives have a fitted effect of over 60% in size. Note: potency is the fitted concentration of half-maximal effect. Summed up: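 Luminescent read-out of luciferin formed from Luciferin-H EGE (10uM, equal to KM). Enzyme 5nM in 50mM KPO4; compound added, 10 min at 37C, then NADPH regenerating system for 60 min at 37C. Full inhibition defined by 57uM ketoconazole.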

Experiment [5] deals with 3',5'-cyclic-AMP phosphodiesterase 4B (Homo sapiens) (UniProt Q07343). Description: qHTS Assay for Inhibitors of PDE-IV (AID 607; active = well fitted activation curve with a large enough effect in the main read-out, with a control signal flat, not every such curve was filed as active; note: % of control where 0% means no effect). In outline: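 The readout is membrane depolarisation from a cAMP-sensing CNG channel, detected with a potential dye at ex 535/em 590. Cells were HEK293-derived (endogenous PDE-IV) at 1000 cells/well, titrated up to 22.9 uM final.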
The target in experiment [6] is Cytochrome P450 2C9 (Homo sapiens) (UniProt P11712). Nature of the experiment: qHTS Assay for Inhibitors and Substrates of Cytochrome P450 2C9 (AID 883). Note: potency is the fitted concentration of half-maximal effect; nearly all actives have a fitted effect of over 60% in size. Summed up: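 10nM CYP2C9 + 100uM Luciferin-H (=KM), 25mM KPO4; cpd 10 min 37C; NADPH regen, 60 min 37C; stop/detect with P450 Glo-Buffer 20 min; luminescence. Norm. to 57uM sulphaphenazole as full inhibition.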
Experiment [7] has as its target Cytochrome P450 3A4 (Homo sapiens) (UniProt P08684). Description: qHTS Assay for Inhibitors and Substrates of Cytochrome P450 3A4 (AID 884). Note: potency is the fitted concentration of half-maximal effect; nearly all actives have a fitted effect of over 50% in size. Summed up: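 Luminescent readout of luciferin produced by CYP3A4 (20 nM) dealkylation of Luciferin-PPXE, 25 uM (its KM). NADPH-driven reaction ran 60 min at RT after 10 min compound preincubation; data scaled to 57 uM ketoconazole as 100% inhibition.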

The target in experiment [8] is Cytochrome P450 2D6 (Homo sapiens) (UniProt P10635). Description: qHTS Assay for Inhibitors and Substrates of Cytochrome P450 2D6 (AID 891). Note: nearly all actives have a fitted effect of over 60% in size. Note: potency is the fitted concentration of half-maximal effect. In outline: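 Luminescent read-out of luciferin formed by 5 nM human CYP2D6 demethylating 30 uM Luciferin-ME EGE (Km level) over 60 min at room temperature after NADPH regeneration addition. Data normalized to full inhibition by 1.43 uM quinidine.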

Experiment [9] can be described thus: NFAT Signaling Pathway (AID 444; active = well fitted curve in either direction with a large enough effect, not every such curve was filed as active;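 note: carbachol stimulus at about its EC50 of 1 µM final; % is set by controls: 0 for no effect and ±100 for the full control effect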). The conditions noted are these: Jurkat NFAT-bla M1, carbachol, beta-lactamase ratio, 5 h. In outline:
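Jurkat cells with NFAT-driven β-lactamase reporter and co-expressed M1 receptor, stimulated with carbachol (final 1 uM, ~EC50), compound titration, 5 h at 37 °C. CCF4 loaded 1 h at RT; 460/530 nm ratio gave %activity and AC50.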

A short description of experiment [10]: Stat Signaling Pathway (AID 446; active = well fitted curve in either direction with a large enough effect, not every such curve was filed as active;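 note: ME-180 cervical cancer cells given 40 pM IL-6 alongside compound; SIE-controlled beta-lactamase reporter measured as 460/530 nm FRET emission ratio; % is set by controls: 0 for no effect and ±100 for the full control effect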). The conditions noted are these: ME-180 (cervical carcinoma) SIE beta-lactamase reporter, IL-6 stimulated, 5 h. Summed up: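 Emission at 460 and 530 nm (excitation 405 nm) reports SIE-controlled beta-lactamase in ME-180 cells. Cells received compound with 40 pM IL-6 for 5 hrs at 37 C; data scaled between 300 pM IL-6 and 125 nM JAK-inhibitor controls.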

The target of experiment [11] is DNA dC->dU-editing enzyme APOBEC-3G (Homo sapiens) (UniProt Q9HC16). Nature of the experiment: qHTS for inhibitors of Vif-A3G interactions: Validation (AID 588379). Note: 0% is about no effect. Summed up: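 Yellow fluorescence (Ex 488, Em 500-530) of Vif-coexpressing HeLa A3G-eYFP cells, scanned by Acumen cytometer, reports blocked A3G degradation. Cells plated at 700/well overnight at 37 deg C before compound addition, then a further overnight compound incubation at 37 deg C.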

Molecules are shown by their SMILES. Unmarked numbers belong to inactive results. Results filed as inconclusive are left out. Activity calls are given as the source filed them. Unless noted, calls come from the whole dose curve; as a rule, active = well fitted curve in the direction sought with a large enough effect; inconclusive = small, poorly fitted or top-dose-only effect, or another doubt; inactive = no such curve, though single readings can be large; an effect the other way counts as inactive or inconclusive.

Cytochrome P450 2D6 (Homo sapiens), sequence (P10635 whole entry, looked up): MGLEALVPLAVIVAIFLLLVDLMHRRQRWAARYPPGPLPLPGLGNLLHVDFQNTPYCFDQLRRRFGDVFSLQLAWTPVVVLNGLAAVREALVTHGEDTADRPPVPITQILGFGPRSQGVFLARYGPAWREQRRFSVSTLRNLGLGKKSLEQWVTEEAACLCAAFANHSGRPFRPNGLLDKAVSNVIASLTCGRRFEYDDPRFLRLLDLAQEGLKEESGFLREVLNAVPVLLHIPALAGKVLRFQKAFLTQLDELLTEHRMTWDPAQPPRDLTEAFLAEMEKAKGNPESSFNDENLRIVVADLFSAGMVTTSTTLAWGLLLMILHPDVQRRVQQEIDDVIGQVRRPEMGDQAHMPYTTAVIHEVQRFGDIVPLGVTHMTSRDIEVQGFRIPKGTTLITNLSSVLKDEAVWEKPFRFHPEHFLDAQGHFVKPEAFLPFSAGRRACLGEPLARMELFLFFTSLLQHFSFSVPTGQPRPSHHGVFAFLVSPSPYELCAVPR
Cytochrome P450 2C19 (Homo sapiens), sequence (P33261 whole entry, looked up): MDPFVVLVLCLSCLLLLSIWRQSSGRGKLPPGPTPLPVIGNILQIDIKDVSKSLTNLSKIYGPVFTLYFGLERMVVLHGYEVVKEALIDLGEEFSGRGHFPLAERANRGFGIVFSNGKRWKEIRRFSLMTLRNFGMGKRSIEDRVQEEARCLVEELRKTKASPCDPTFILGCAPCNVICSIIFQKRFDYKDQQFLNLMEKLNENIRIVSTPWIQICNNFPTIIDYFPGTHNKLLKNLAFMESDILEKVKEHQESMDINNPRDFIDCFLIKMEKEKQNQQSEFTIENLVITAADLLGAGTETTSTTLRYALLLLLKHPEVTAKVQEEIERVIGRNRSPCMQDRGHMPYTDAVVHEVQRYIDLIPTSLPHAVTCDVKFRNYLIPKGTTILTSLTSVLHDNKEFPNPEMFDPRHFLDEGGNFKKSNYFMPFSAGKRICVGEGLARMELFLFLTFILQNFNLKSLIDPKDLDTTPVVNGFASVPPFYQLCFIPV
Cytochrome P450 3A4 (Homo sapiens), sequence (P08684 whole entry, looked up): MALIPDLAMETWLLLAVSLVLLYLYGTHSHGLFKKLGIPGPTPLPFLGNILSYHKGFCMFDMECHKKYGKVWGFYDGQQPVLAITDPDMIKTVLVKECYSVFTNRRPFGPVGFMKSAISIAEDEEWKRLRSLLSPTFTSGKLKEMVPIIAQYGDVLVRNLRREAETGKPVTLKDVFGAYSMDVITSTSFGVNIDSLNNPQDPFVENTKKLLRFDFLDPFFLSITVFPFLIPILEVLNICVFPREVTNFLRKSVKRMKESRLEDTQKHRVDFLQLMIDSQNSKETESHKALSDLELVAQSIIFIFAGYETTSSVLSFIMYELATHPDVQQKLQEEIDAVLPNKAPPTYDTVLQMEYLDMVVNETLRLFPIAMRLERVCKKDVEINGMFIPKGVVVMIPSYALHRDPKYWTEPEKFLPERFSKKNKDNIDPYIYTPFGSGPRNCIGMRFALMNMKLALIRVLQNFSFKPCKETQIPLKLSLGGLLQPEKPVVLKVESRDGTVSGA
3',5'-cyclic-AMP phosphodiesterase 4B (Homo sapiens), sequence (Q07343 whole entry, looked up): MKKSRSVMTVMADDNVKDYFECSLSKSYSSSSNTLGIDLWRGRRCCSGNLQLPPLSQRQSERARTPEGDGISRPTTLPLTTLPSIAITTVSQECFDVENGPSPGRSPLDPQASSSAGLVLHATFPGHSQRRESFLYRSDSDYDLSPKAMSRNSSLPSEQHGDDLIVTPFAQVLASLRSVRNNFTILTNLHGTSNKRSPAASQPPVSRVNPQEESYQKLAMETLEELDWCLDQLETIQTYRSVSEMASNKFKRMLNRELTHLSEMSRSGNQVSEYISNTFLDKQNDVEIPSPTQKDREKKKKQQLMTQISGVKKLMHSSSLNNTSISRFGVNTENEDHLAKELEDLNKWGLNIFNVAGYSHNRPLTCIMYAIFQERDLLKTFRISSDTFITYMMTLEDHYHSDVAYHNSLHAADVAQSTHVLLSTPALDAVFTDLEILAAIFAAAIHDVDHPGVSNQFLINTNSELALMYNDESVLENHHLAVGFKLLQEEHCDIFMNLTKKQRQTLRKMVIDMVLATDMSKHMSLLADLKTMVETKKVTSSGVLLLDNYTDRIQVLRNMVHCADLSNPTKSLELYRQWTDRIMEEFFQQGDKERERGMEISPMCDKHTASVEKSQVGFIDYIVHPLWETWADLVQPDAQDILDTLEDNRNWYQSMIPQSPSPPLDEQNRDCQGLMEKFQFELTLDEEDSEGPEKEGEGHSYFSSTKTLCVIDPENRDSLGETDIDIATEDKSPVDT
Cytochrome P450 2C9 (Homo sapiens), sequence (P11712 whole entry, looked up): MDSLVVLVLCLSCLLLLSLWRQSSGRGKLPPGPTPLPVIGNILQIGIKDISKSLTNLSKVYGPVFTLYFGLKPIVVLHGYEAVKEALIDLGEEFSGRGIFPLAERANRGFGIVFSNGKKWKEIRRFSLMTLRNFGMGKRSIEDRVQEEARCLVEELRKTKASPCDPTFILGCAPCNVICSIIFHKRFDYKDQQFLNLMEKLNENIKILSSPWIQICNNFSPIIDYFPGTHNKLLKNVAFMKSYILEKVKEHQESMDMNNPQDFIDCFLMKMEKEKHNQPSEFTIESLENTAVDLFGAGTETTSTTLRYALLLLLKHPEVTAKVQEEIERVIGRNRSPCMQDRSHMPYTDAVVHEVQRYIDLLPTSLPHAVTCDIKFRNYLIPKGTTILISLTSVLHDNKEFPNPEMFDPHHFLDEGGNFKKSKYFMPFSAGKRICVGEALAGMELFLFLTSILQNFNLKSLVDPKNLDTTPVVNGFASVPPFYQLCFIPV
Cytochrome P450 1A2 (Homo sapiens), sequence (P05177 whole entry, looked up): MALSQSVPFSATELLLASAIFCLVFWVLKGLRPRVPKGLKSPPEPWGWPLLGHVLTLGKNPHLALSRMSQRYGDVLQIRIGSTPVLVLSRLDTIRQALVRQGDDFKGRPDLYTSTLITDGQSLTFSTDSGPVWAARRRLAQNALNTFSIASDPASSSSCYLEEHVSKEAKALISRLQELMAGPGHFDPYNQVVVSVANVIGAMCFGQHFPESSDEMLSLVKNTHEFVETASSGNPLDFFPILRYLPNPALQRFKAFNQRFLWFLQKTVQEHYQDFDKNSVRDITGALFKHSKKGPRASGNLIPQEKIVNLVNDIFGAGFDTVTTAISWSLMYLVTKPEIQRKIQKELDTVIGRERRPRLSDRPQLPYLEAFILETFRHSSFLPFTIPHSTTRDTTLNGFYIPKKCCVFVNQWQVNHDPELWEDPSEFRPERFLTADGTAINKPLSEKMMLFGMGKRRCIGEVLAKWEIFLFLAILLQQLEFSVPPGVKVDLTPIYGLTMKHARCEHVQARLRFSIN
DNA dC->dU-editing enzyme APOBEC-3G (Homo sapiens), sequence (Q9HC16 whole entry, looked up): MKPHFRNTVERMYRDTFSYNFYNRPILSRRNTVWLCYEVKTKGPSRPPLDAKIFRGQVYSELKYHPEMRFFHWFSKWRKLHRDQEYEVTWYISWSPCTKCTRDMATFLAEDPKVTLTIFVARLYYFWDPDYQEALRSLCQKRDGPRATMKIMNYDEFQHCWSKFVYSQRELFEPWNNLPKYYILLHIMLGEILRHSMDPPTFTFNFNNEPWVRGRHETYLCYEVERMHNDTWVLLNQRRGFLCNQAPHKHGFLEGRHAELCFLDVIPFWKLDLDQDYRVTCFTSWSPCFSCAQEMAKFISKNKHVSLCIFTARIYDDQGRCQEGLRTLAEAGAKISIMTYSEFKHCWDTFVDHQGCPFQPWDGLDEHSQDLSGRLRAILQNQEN

As to `COC(=O)[C@H]1C[C@@H]1[C@H](NC(=O)OCc1ccccc1)c1ccccc1`, the Potency in experiment [1] was 0.126 µM (active); in [4] it was 3160 nM (active). Moreover, the Potency result in experiment [2] and in [3] was “inactive” each time.

For the molecule `CCC/C=C(\CCC)C(NS(=O)(=O)c1cccs1)c1ccc(C(=O)OC)cc1` (centres undefined), the Potency in experiment [1] was 12.6 µM (active); in experiment [6], 2 µM (active); in experiment [7], 3.16 µM (active); in experiment [8] it was 6.31 µM (active); in [4], 794 nM (active). The Potency entry in [5] and in [3] was “inactive” in each case.

As for `CCC[C@@H]1C[C@@]1(CCC)C(NC(=O)c1ccccc1)c1cccc(Cl)c1` (some centres undefined), the Potency result in [1], in experiment [2] and in experiment [3] was “inactive” each time. Also, the Potency in experiment [8] is 3.16 µM (active).

For the molecule `CCC/C=C(\CCC)C(NC(=O)C(C)(C)C)c1ccc(C(=O)OC)cc1` (centres undefined), the Potency result in experiment [1] and in [3] was “inactive” each time.

As for `CCC/C=C(\CCC)C(NC(=O)c1ccc(C(F)(F)F)cc1)c1ccccc1` (centres undefined), the Potency was 25.1 µM (active) in [1] and 7.94 µM (active) in experiment [8]. The Potency entry in experiment [5] and in [3] was “inactive” in each case.

With `COC(=O)[C@H](C)[C@H]1C[C@]1(C)[C@H](NC(=O)OCc1ccccc1)c1ccccc1`, the Potency in experiment [1] was 15.8 µM (active); in [6] it was 2 µM (active); in experiment [7] it was 7.94 µM (active); in [4], 251 nM (active). Further, the Potency result in [5] and in experiment [3] was “inactive” in each case.

As for `C#CCOC(=O)NC(/C=C/CCCC)c1ccccc1` (centres undefined), the Potency in [1] was 15.8 µM (active). Also, the Potency result in experiment [2] and in experiment [3] was “inactive” each time.

For the molecule `CCC/C=C(\CCC)C(NS(=O)(=O)c1ccc(C(F)(F)F)cc1)c1ccc(C(=O)OC)cc1` (centres undefined), the Potency entry in experiment [1] and in experiment [3] was “inactive” each time. Also, the Potency is 3.16 µM (active) in experiment [6] and 2510 nM (active) in experiment [4].

With `CCC/C=C(\CCC)C(NS(=O)(=O)c1ccc(Cl)cc1)c1ccc(C(=O)OC)cc1` (centres undefined), the Potency in experiment [1] was 3.16 µM (active); in [6], 3.16 µM (active); in experiment [7], 3.98 µM (active); in experiment [4], 1580 nM (active). Moreover, the Potency result in [3] was “inactive”.

Regarding `CC(C)c1cccc2c([Si](C)(C)C)c3c(nc12)-c1cccc(=O)n1C3`, the figures for the Potency in experiment [1] and in [6] were 15.8 µM (active) and 2 µM (active), respectively. For the same molecule, the Potency result in [3] was “inactive”.

Consider `CCCC[C@@H]1C[C@H]1C(NC(=O)c1cccs1)c1ccc(Cl)cc1` (some centres undefined), for which the results for the Potency in experiment [1], in [7] and in [4] were 1 µM (active), 5.01 µM (active) and 79.4 nM (active), respectively. The Potency result in experiment [5] and in [3] was “inactive” each time.

Take `CCC/C=C(\CCC)C(NS(=O)(=O)c1ccc(Cl)cc1)c1ccccc1` (centres undefined): the Potency in [1] is 12.6 µM (active); in experiment [6], 2.51 µM (active); in experiment [7] it was 7.94 µM (active); in experiment [4], 398 nM (active). In addition, the Potency result in experiment [3] was “inactive”.

For the molecule `COC(=O)[C@@]1(Cc2ccccc2)[C@H]2c3cc(C(=O)N4CCCC4)n(Cc4ccccn4)c3C[C@H]2CN1C(=O)c1ccccc1`, the Potency result in [1], in experiment [5] and in experiment [3] was “inactive” each time. Further, the Potency was 0.199 µM (active) in experiment [6] and 2 µM (active) in experiment [7].

For `CC[C@H]1C2=C3C(CC[C@H]4C(OC)OC[C@](C)([C@@H]34)N(C(=O)OC(C)(C)C)C2)C(CO)C1CO` (some centres undefined), the Potency in [1] was 12.6 µM (active). Further, the Potency result in experiment [2], in experiment [3] and in experiment [4] was “inactive” in each case.

Consider `COc1cc2c(c(OC)c1OC)-c1ccc(OC)c(=O)cc1[C@H](NC(C)=O)CC2`, for which the activity change, negative = inhibition was -4.77% in [9] (at 17.2 µM (top of the series)) and 3.11% in experiment [9] (at 38 µM (top of the series)). Further, the activity, negative = inhibition was 4.59% in experiment [10] (at 17.2 µM (top of the series)) and -18.3% in experiment [10] (at 38 µM (top of the series)). The Potency result in experiment [5] and in experiment [8] was “inactive” throughout. The molecule was called inactive in [8] and in experiment [11].
